Assay [1] is described as follows: small molecules captured by biotinylated probe aFSTL3 – biochemical, small-molecule microarray, fluorescence 635/667, stem cell growth factor project, primary screen (AID 1064).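 Further: measures binding of the biotinylated anti-FSTL3 antibody to printed compounds.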 The following applies: higher = more signal.
Assay [2] is described as follows: binders from COS7 lysate, DM2A8 probe, primary screen, torsin A project, cell lysate, small-molecule microarray, fluorescence 635/667 (AID 1065). The note with it: higher = more signal, COS7 lysate expressing mutant human TOR1A.
Assay [3] in a line: small molecules captured by biotinylated probe aFGF2 – biochemical, small-molecule microarray, fluorescence 635/667, stem cell growth factor project, primary screen (AID 1067).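 Further: measures binding of biotinylated aFGF2 protein to printed compounds on slides; z-score merges feature fluorescence and signal-to-noise across triplicate slides.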 The following applies: higher = more signal.
A short description of assay [4]: small molecules captured by biotinylated probe aFGF10 – biochemical, small-molecule microarray, fluorescence 635/667, stem cell growth factor project, primary screen (AID 1071).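 Further: score merges 667 nm spot intensity and signal to noise from triplicate slides.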 The following applies: higher = more signal.
The target of assay [5] is Neurogenic locus notch homolog protein 2 (Homo sapiens) (UniProt Q04721). The assay is described as follows: small molecules binding Notch2 protein – biochemical, small-molecule microarray, 635 nm fluorescence, stem cell growth factors, primary screen (AID 1073). The note with it: higher = more signal.
Assay [6] concerns the target Pro-neuregulin-1, membrane-bound isoform (Homo sapiens) (UniProt Q02297). Put plainly: small molecules binding neuregulin-1 protein – biochemical, small-molecule microarray, fluorescence 635/667, psychiatric disease protein project, primary screen (AID 1075).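 Further: score combines 667 nm spot fluorescence with signal to noise.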 The following applies: NRG1 binding, 635 nm fluorescence, higher = more signal.
The subject of assay [7] is Neuregulin-1 EGF-like domain. The assay is described as follows: small molecules binding NRG1 EGF domain – biochemical, small-molecule microarray, 635 nm fluorescence, primary screen (AID 1081).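 Further: binding of the protein to compounds printed on small-molecule microarray slides.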 The note with it: higher = more signal.
A short description of assay [8]: FRG1 expression reporter modulators in myotubes – cell-based, C2C12 myotubes, firefly/Renilla luciferase, luminescence, FRG1 inhibition for FSHD, primary screen (AID 1084). The note with it: FRG1 promoter luciferase, higher = more signal, called active from +8 up or from −8 down.
Assay [9] in a line: small molecules captured by biotinylated probe aFST – biochemical, small-molecule microarray, fluorescence 635/667, stem cell growth factor project, primary screen (AID 1086).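 Further: score merges 667 nm fluorescence with signal-to-noise of each printed compound spot.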 The following applies: higher = more signal.
The nature of assay [10]: binders of probe aHhip on microarray, primary screen, stem cell growth factor project, biochemical, small-molecule microarray, fluorescence 635/667 (AID 1087).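 Further: score merges spot fluorescence at 667nm with spot signal to noise ratio.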 The note with it: higher = more signal.
Assay [11] deals with PRMT1 (protein arginine N-methyltransferase 1). Put plainly: small molecules binding arginine methyltransferase PRMT1 – biochemical, small-molecule microarray, 635 nm fluorescence, primary screen (AID 1088).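 Further: binding of Prmt1 protein to compounds spotted on small-molecule microarray slides.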 The following applies: higher = more signal.
Assay [12] in a line: growth effects on S. cerevisiae YJM789 – YJM789 clinical isolate, OD600, 24 h, basal, primary screen (AID 1089).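 Further: growth of clinical yeast isolate S. cerevisiae YJM 789 seeded 1000 cells per well; test concentration not given here.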 The note with it: higher = more signal, called active from +8 up or from −8 down.
Assay [13] in a line: S. pombe growth modifiers, basal conditions – strain 972, OD600, 24 h, no modulator, primary screen (AID 1090).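 Further: basal condition with compound alone and no growth modifier present; test concentration not given here.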 The following applies: S. pombe 972 growth, higher = more signal, called active from +8 up or from −8 down.
Assay [14] in a line: budding yeast growth modifiers under rapamycin – strain BY4716, OD600, 96 h, primary screen (AID 1091). Further: test concentration not given here. The note with it: S. cerevisiae BY4716 + rapamycin, higher = more signal, called active from +8 up or from −8 down.
For assay [15], the target named is Torsin-1A-interacting protein 2 (Homo sapiens) (UniProt Q8NFQ8). The assay is described as follows: small molecules binding lysate-expressed LULL1 – cell lysate, human LULL1 lysate, 635/667 nm fluorescence, primary screen (AID 1092).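 Further: score merges per-feature 667 nm fluorescence with signal-to-noise.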 The note with it: small-molecule microarray, hLULL1 lysate binding, 635 nm fluorescence; higher = more signal.
Chain of Torsin-1A-interacting protein 2 (Homo sapiens) (Q8NFQ8 whole entry, looked up): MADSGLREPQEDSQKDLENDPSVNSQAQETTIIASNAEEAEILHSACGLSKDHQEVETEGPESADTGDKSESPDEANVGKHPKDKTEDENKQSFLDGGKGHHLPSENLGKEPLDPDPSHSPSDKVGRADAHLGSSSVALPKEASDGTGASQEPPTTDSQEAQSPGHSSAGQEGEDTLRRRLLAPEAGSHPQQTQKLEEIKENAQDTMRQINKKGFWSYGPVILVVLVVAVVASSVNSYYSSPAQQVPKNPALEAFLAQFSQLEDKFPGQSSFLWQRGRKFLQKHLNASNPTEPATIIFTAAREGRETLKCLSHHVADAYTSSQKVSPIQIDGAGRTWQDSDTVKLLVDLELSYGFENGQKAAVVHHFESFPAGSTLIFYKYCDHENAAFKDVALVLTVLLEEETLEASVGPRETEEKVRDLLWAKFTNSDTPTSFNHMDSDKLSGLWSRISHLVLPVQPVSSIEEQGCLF
A short description of assay [16]: optical density change of DRC41 E. coli – strain DRC41, OD650, 24 h, E. coli filamentation project, primary screen (AID 1093).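 Further: MC1000 strain lacking acrAB efflux and sulA so SOS filamentation is blocked; test concentration not given here.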 The note with it: E. coli DRC41 growth, higher = more signal, called active from +8 up or from −8 down.
Assay [17] is described as follows: probe aLefty2 binding to arrayed compounds – biochemical, biotinylated probe, 635/667 nm fluorescence, primary screen (AID 1094).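 Further: score merges spot fluorescence near 667 nm with spot signal-to-noise ratio.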 The following applies: small-molecule microarray, higher = more signal.
For assay [18], the system named is Noggin (protein binding on small-molecule microarray). Put plainly: small molecules binding Noggin protein – biochemical, 635/667 nm fluorescence, primary screen (AID 1095).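 Further: score merges 667 nm feature fluorescence with signal to noise over triplicate slides.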 The note with it: 635 nm fluorescence, higher = more signal.
For assay [19], the target named is Neurogenic locus notch homolog protein 3 (Homo sapiens) (UniProt Q9UM47). Put plainly: small molecules binding NOTCH3 protein – biochemical, 635/667 nm fluorescence, primary screen (AID 1096). The note with it: small-molecule microarray, 635 nm fluorescence, higher = more signal.
Chain of Neurogenic locus notch homolog protein 3 (Homo sapiens) (Q9UM47 whole entry, looked up): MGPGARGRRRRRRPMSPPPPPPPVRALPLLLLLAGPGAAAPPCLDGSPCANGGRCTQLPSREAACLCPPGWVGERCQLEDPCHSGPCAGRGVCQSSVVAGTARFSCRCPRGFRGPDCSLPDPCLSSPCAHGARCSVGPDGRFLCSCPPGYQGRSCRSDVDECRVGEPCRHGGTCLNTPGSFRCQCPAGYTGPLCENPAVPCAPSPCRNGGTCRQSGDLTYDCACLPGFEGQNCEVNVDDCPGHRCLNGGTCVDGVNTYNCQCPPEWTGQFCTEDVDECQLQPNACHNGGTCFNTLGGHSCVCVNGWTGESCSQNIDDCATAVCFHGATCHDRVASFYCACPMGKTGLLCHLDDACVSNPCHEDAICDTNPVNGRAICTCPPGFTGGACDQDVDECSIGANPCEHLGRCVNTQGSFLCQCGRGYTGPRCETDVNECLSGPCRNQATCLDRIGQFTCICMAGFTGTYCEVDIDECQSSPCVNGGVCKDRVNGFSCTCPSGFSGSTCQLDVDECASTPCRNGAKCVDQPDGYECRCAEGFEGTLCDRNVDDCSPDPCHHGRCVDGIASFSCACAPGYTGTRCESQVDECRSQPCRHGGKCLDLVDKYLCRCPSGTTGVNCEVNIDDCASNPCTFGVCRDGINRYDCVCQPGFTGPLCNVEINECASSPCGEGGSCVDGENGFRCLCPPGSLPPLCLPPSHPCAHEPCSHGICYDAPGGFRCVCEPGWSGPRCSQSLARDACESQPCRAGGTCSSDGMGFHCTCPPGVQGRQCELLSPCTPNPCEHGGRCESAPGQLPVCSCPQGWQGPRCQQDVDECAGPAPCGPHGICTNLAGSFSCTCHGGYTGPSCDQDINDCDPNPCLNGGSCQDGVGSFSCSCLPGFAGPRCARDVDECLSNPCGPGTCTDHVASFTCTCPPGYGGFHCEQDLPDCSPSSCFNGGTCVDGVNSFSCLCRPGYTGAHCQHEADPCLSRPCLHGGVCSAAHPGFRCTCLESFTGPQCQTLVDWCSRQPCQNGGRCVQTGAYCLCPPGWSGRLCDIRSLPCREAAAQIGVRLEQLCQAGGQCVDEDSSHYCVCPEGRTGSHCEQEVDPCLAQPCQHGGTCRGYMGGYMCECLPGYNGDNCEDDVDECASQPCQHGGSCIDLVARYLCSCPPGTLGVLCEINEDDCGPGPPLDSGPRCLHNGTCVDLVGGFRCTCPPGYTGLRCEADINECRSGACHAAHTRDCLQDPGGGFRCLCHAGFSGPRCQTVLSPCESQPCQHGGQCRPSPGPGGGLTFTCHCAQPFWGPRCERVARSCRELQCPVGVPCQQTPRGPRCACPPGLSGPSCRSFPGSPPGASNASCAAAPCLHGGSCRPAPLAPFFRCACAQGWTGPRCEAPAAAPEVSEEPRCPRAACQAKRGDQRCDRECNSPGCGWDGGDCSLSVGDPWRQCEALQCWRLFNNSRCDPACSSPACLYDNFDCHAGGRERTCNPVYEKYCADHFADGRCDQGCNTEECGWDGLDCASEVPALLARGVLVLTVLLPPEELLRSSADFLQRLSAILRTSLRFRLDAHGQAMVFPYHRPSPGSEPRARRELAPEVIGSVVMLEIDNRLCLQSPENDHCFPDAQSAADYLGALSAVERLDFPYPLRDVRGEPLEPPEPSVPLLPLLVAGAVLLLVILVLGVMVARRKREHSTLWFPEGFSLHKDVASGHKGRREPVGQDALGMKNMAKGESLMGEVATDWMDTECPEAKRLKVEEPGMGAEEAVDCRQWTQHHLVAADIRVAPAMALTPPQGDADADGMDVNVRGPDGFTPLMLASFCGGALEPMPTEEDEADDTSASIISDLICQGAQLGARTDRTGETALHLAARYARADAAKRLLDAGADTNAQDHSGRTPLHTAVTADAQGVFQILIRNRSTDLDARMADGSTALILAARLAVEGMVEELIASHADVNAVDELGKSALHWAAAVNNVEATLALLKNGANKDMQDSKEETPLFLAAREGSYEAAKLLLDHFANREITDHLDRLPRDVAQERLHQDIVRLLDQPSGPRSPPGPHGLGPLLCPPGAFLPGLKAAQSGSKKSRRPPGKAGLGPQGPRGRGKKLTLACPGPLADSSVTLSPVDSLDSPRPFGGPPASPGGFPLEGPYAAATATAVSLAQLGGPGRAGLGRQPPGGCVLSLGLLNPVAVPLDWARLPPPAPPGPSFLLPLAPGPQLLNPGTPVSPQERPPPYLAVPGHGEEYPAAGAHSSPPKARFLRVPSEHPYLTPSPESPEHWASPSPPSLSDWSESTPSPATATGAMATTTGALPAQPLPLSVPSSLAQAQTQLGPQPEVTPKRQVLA
A short description of assay [20]: probe aEGFR binding to arrayed compounds – biochemical, biotinylated probe, 635/667 nm fluorescence, primary screen (AID 1097).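 Further: probe is a biotinylated anti-EGFR antibody binding compounds printed on slides; score combines fluorescence near 667 nm and signal to noise of each spot.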 The following applies: small-molecule microarray, higher = more signal.

Calls of active or inactive are those of the source.

Chain of Pro-neuregulin-1, membrane-bound isoform (Homo sapiens) (Q02297 whole entry, looked up, the tested form may be a part, canonical isoform): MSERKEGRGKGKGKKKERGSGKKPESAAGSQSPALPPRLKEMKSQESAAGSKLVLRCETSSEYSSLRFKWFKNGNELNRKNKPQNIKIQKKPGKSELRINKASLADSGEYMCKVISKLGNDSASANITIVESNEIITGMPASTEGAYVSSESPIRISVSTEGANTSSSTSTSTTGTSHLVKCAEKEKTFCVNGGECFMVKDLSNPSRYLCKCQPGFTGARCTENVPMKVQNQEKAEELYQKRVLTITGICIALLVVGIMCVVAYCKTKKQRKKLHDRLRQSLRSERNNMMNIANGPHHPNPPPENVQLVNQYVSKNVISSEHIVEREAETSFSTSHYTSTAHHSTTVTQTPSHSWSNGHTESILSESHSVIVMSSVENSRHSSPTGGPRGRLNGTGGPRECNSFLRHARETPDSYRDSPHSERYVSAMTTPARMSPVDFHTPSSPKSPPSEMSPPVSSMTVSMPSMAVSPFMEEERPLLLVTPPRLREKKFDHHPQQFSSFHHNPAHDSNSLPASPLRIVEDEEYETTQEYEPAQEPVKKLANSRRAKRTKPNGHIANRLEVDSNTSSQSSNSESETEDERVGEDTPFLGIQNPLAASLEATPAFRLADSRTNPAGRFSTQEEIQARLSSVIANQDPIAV

Take `COCCCNC(=O)[C@]1(Cc2ccccc2)N=C(c2ccc(OCCCO)cc2)O[C@@H]1c1ccccc1`: the composite z-score in assay [1] is 0.206; in [2], -0.0225; in assay [3], -0.01; in [4], 0.791; in assay [5] it was 0.967; in assay [6], 1.54. In addition, the composite z-score in assay [7] was 1.04; in assay [9], 0.584; in assay [10] it was -0.0645; in assay [11], 1.44; in assay [15], 3.61; in [17] it was 0.0814. Moreover, the composite z-score in [18] is 0.468; in assay [19], 0.129; in assay [20], -0.0594. Besides, the z-score in [8] is -1.33 (inactive); in assay [12], -1 (inactive); in assay [13], -1.32 (inactive); in assay [14], -1.41 (inactive); in assay [16], -0.806 (inactive).
For `C=C(CCCC)C(=O)CC[C@@H](OC(C)=O)c1cccc(OCCO)c1`, the composite z-score in assay [1] was -0.168; in [2] it was -0.371; in [3] it was -0.152; in assay [4] it was -0.565; in [5], -0.46; in assay [6], 0.25. Moreover, the composite z-score is 1.36 in assay [7]; -0.507 in assay [9]; -0.0994 in assay [10]; 0.468 in [11]; 0.0116 in assay [15]; -0.193 in assay [17]. The composite z-score in assay [18] was 1.54; in assay [19], 0.165; in [20], -0.192. The z-score in assay [8] is -3.56 (inactive); in assay [12] it was -24.3 (active); in assay [13], -20.6 (active); in [14] it was -3.92 (inactive); in assay [16] it was -0.139 (inactive).
For the compound `COC(=O)[C@@]1(Cc2ccccc2)[C@H]2c3cc(C(=O)N4CCCC4)n(Cc4ccccn4)c3C[C@H]2CN1C(=O)c1ccccc1`, the composite z-score was 0.731 in assay [1]; 0.415 in assay [2]; 0.589 in assay [3]; 1.14 in assay [4]; 1.52 in [5]; 2.18 in assay [6]. The composite z-score in [7] was 1.35; in assay [9] it was 1.65; in assay [10], 0.257; in assay [11] it was 1.57; in [15], 4; in [17], 0.614. The results for the composite z-score in [18], in assay [19] and in assay [20] were 0.856, 1.14 and 0.211, respectively. Moreover, the z-score is 2.5 (inactive) in assay [8]; 0.263 (inactive) in [12]; 0.296 (inactive) in assay [13]; 0.513 (inactive) in assay [14]; -0.301 (inactive) in assay [16].
Regarding `C#CCCCON=C1C[C@@H](O)[C@@H](O)[C@@H]2[C@@H]3C(=O)N(Cc4ccccc4)C(=O)[C@@H]3CC[C@H]12`, the composite z-score is -0.304 in [1]; 0.251 in assay [2]; -0.116 in assay [3]; 0.317 in assay [4]; 0.69 in assay [5]; 0.197 in assay [6]. In addition, the composite z-score in assay [7] is -0.0787; in assay [9], 0.149; in assay [10] it was -0.169; in assay [11], 0.0491; in assay [15], -0.172; in assay [17], -0.0294. Further, the composite z-score in [18] is 0.407; in assay [19] it was 0.297; in assay [20], -0.102. The z-score in assay [8] is -0.0765 (inactive); in assay [12] it was -0.609 (inactive); in assay [13], -0.216 (inactive); in assay [14], -1.49 (inactive); in assay [16], -0.0603 (inactive).
As to `N#Cc1ccc(NN2C(C(O)c3cc(C(F)(F)F)cc(C(F)(F)F)c3)C=CC3C(=O)N(c4ccccc4)C(=O)C32)cc1` (stereo not given), the composite z-score came to 0.0678 in assay [1]; 0.517 in assay [2]; 0.116 in [3]; 0.668 in assay [4]; 1.27 in [5]; 1.97 in [6]. The composite z-score in assay [7] is 1.22; in assay [9], 0.785; in [10], 0.357; in [11], 1.34; in assay [15], 3.45; in [17], 0.135. In addition, the composite z-score in [18] amounted to 0.0695; in assay [19], 1.05; in assay [20], 0.0731. For the same compound, the z-score is 0.474 (inactive) in assay [8]; 0.628 (inactive) in assay [12]; 0.817 (inactive) in assay [13]; 4.19 (inactive) in [14]; -1.55 (inactive) in assay [16].

(Values after PubChem BioAssay.)
